Data on 17 compounds can be found in PubChem BioAssay (Tox21).

For assay [1], the target named is Acetylcholinesterase (Homo sapiens) (UniProt P22303). As to the kind of experiment: Acetylcholinesterase (AChE) small molecule antagonists: colormetric cell-based qHTS assay (AID 1347395; calls by dose curve; note: nearly all actives have a fitted effect of over 30% in size). In a few lines: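 Cells (SH-SY5Y, 2,000 per well) are seeded and left overnight at 37 C. Compound is added for 30 min, then DTNB and acetylthiocholine for a further 90 min at 37 C before absorbance-based thiocholine detection.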

Assay [2] is described as follows: qHTS assay for small molecules that induce genotoxicity in human embryonic kidney cells expressing luciferase-tagged ATAD5 - cell viability (AID 651634; calls by dose curve; note: nearly all actives have a fitted effect of over 25% in size; note: potency is the fitted concentration of half-maximal effect). In a few lines:
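HEK293T cells expressing luciferase-tagged ATAD5 were exposed to compound or DMSO for 15.5 hr at 37C, 5% CO2. Viability was then read as live-cell protease activity by CellTiter-Fluor fluorescence after 30 min at 37C.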

Assay [3] can be described thus: qHTS assay for small molecule disruptors of the mitochondrial membrane potential - cell viability (AID 720634; calls by dose curve;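 note: human HepG2 liver cancer cells; series mostly up to about 83 µM; nearly all actives have a fitted effect of over 20% in size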). In a few lines:
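HepG2 cells seeded overnight at 37 C, then exposed to compound or DMSO for 1 hr at 37 C, 5% CO2. m-MPI dye added, then CellTiter-Glo for 30 min at room temperature; viability read as ATP luminescence.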

Assay [4] can be described thus: qHTS assay to test for compound auto fluorescence at 535 nm (green) in HepG2 cells (AID 720675).
Assay [5] is described as follows: qHTS assay to test for compound auto fluorescence at 535 nm (green) in HEK293 cells (AID 720680).
A short description of assay [6]: qHTS assay to test for compound auto fluorescence at 460 nm (blue) in HEK293 cell free culture (AID 720681). In a few lines:
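Blue fluorescence (Ex 405/Em 460 nm, triamterene-equivalent) was read immediately after pin transfer of compound or DMSO into medium (DMEM, 10% FBS) without cells.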

Assay [7] is described as follows: qHTS assay to test for compound auto fluorescence at 535 nm (green) in HEK293 cell free culture (AID 720682). In a few lines: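 No cells present: wells hold DMEM supplemented with 10% FBS, into which compound or vehicle is pinned. Green emission is then recorded (485 nm excitation, 535 nm emission) and scaled to fluorescein.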
A short description of assay [8]: qHTS assay to test for compound auto fluorescence at 590 nm (red) in HEK293 cell free culture (AID 720683). In a few lines: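 Red-channel autofluorescence of compounds in culture medium (DMEM, 10% FBS), no cells, measured at 540/590 nm. Rose Bengal sodium is the reference fluorophore for equivalence.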
The nature of assay [9]: qHTS assay to test for compound auto fluorescence at 590 nm (red) in HepG2 cell free culture (AID 720684). In a few lines:
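Plate contents were MEM with 10% FBS plus test compound or DMSO, no cells. Fluorescence was recorded with 540 nm excitation and 590 nm emission.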

The nature of assay [10]: qHTS assay to test for compound auto fluorescence at 460 nm (blue) in HepG2 cell free culture (AID 720685). In a few lines:
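Compound (23 nL) or DMSO pinned into cell-free MEM with 10% FBS; blue fluorescence read at 405/460 nm excitation/emission, expressed as auto-fluorescence equivalency to triamterene.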

Assay [11] is described as follows: qHTS assay for identifying genotoxic compounds that show differential cytotoxicity against isogenic chicken DT40 cell lines with known DNA damage response pathways - Rad54/Ku70 mutant cell line (AID 743015). Note: nearly all actives have a fitted effect of over 60% in size. Note: potency is the fitted concentration of half-maximal effect.
The nature of assay [12]: qHTS assay to identify small molecule antagonists of the androgen receptor (AR) signaling pathway using the MDA cell line - cell viability counter screen (AID 743041; note: nearly all actives have a fitted effect of over 45% in size). In a few lines:
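R1881-driven MDA-kb2 AR-luc cells, 3,000/well, were dosed with library compounds for 16 h; cell health came from CellTiter-Fluor fluorescence in the reporter wells.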

Assay [13] can be described thus: qHTS assay to identify small molecule antagonists of the thyroid receptor (TR) signaling pathway (AID 743065). Note: nearly all actives have a fitted effect of over 55% in size. Note: potency is the fitted concentration of half-maximal effect. In a few lines: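 Antagonism measured as loss of luciferase signal in GH3 cells stably carrying a TRE-luciferase reporter, co-treated with compound and T3 (1 nM final) for 23.5 h at 37 C. Viability was read in the same well by CellTiter-Fluor.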
Assay [14] is described as follows: qHTS assay to identify small molecule antagonists of the estrogen receptor alpha (ER-alpha) signaling pathway using the BG1 cell line - cell viability counter screen (AID 743081).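 Note: compound given together with 17beta-estradiol as the ER stimulus; series mostly up to about 70 µM; nearly all actives have a fitted effect of over 45% in size.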
For assay [15], the target named is Aromatase (Homo sapiens) (UniProt P11511). The assay is described as follows: qHTS assay to identify aromatase inhibitors (AID 743083). Note: series mostly up to about 70 µM; nearly all actives have a fitted effect of over 55% in size.
Assay [16] is described as follows: qHTS assay to identify aromatase inhibitors - cell viability counter screen (AID 743084).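 Note: cells stimulated with testosterone during compound exposure; nearly all actives have a fitted effect of over 55% in size.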
Assay [17] concerns the target Aryl hydrocarbon receptor (Homo sapiens) (UniProt P35869). As to the kind of experiment: qHTS assay to identify small molecule that activate the aryl hydrocarbon receptor (AhR) signaling pathway (AID 743085). Note: nearly all actives have a fitted effect of over 15% in size. Note: potency is the fitted concentration of half-maximal effect. In a few lines:
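Compounds were tested in HepG2 hepatocellular carcinoma cells harbouring a stably integrated luciferase gene under control of 20 DREs. Increased reporter signal after 24 h treatment at 37C was taken as AhR activation.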

The nature of assay [18]: qHTS assay to identify small molecule that activate the aryl hydrocarbon receptor (AhR) signaling pathway - cell viability counter screen (AID 743086).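 Note: HepG2 liver cells carrying the AhR DRE luciferase reporter; series mostly up to about 70 µM; nearly all actives have a fitted effect of over 45% in size.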 In a few lines:
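Cytotoxicity counter screen: CellTiter-Fluor signal (30 min, 37 C) in 4000 HepG2 cells/well carrying the DRE-luciferase reporter, following 24 h compound exposure at 37 C.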

Assay [19] in a line: qHTS assay to identify small molecule phospholipidosis (PLD) inducers (AID 1259344; active = well fitted curve in the direction sought with a large enough effect; an effect the other way counts as inactive or inconclusive). In a few lines:
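Fluorescent phospholipid staining (LipidTOX Red) measured by automated microscopy in fixed HepG2 cells after 24 h treatment; nuclei counterstained with Hoechst 33342; amiodarone as reference inducer.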

A short description of assay [20]: qHTS assay for small molecules that induce genotoxicity in human embryonic kidney cells expressing luciferase-tagged ATAD5 (AID 651632). Note: nearly all actives have a fitted effect of over 15% in size. Note: potency is the fitted concentration of half-maximal effect. In a few lines:
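HEK293T cells carrying a luciferase reporter tagged to ATAD5 were exposed to compound or DMSO vehicle for 16 hr at 37C, 5% CO2. Amplite was added, and after 30 min at room temperature luciferase activity was read as a marker of ATAD5 induction.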

Where “and” joins values, the source holds several entries; their conditions need not be identical. Identical values can stand only once. Unmarked numbers belong to inactive results. Inconclusive results are not listed. Calls of active or inactive are those of the source. Unless noted, calls come from the whole dose curve; as a rule, active = well fitted curve in the direction sought with a large enough effect in the repeat runs; inconclusive = weak or mixed curves; inactive = no such curve, though single readings can be large; an effect the other way counts as inactive or inconclusive.
% is set by controls: 0 for no effect and ±100 for the full control effect.

Chain of Aryl hydrocarbon receptor (Homo sapiens) (P35869 whole entry, looked up): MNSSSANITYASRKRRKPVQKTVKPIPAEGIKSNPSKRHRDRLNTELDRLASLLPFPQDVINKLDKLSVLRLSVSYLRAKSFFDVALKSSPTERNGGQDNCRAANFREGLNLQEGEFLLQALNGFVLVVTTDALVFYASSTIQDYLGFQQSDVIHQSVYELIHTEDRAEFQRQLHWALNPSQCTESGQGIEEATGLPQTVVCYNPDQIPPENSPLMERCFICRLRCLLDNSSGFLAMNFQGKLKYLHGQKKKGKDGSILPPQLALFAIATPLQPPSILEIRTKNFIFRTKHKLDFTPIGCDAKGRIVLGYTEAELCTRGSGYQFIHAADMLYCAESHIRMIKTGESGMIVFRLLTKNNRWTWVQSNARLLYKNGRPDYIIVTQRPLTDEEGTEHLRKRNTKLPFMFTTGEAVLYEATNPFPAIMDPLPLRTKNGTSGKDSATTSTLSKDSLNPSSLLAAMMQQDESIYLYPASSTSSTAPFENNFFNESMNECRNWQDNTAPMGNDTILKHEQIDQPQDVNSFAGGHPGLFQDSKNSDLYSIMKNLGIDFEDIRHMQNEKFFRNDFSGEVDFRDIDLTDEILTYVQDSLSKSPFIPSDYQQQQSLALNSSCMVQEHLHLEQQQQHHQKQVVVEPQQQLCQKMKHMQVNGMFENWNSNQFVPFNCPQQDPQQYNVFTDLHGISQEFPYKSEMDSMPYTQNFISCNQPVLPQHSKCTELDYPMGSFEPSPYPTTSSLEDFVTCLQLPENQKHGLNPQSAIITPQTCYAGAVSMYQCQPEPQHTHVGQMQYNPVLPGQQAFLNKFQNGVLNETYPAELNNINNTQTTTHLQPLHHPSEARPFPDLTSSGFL
Chain of Aromatase (Homo sapiens) (P11511 whole entry, looked up): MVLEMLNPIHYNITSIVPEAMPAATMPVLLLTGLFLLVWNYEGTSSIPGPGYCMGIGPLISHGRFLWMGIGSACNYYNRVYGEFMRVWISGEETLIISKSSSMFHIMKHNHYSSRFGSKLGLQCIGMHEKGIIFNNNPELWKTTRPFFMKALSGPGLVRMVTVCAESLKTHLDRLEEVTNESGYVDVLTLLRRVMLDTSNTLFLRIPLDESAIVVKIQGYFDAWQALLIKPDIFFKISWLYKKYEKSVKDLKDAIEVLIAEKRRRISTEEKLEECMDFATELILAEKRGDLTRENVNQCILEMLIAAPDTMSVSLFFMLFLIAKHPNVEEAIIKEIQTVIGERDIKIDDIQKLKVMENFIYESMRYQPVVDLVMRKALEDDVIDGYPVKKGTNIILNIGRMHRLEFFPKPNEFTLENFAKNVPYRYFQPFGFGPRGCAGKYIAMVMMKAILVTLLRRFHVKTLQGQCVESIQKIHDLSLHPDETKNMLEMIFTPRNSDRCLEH
Chain of Acetylcholinesterase (Homo sapiens) (P22303 whole entry, looked up): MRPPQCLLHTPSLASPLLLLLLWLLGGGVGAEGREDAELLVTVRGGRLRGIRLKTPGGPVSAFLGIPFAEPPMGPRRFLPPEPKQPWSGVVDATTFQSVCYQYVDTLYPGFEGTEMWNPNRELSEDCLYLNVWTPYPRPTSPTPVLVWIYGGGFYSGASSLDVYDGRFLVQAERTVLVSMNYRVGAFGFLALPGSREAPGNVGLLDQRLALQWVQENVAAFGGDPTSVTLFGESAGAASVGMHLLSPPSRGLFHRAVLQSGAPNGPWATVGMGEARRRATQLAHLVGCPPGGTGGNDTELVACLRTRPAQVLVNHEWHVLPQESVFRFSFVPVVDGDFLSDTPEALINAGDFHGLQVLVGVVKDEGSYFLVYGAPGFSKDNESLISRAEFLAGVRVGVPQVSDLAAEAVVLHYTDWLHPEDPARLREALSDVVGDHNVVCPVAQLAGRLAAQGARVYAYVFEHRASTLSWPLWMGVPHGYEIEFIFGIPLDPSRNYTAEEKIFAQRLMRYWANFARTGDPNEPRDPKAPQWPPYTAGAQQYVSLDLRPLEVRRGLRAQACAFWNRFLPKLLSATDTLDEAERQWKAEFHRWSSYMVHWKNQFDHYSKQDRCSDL

Turning to `c1ccc(-c2ccccc2-c2ccccc2)cc1`, the Potency result in assay [1] is “inactive”.

Turning to `C1CN(P2(N3CC3)=NP(N3CC3)(N3CC3)=NP(N3CC3)(N3CC3)=N2)CCO1` (stereo unspecified), the Potency entry in assay [2], in assay [3], in [4], in assay [5], in assay [6] and in [7] was “inactive” each time. The Potency entry in [10], in assay [12], in assay [13], in assay [14], in [15] and in [16] was “inactive” each time. Further, the Potency entry in assay [17] and in assay [18] was “inactive” in each case. Besides, the compound was called inactive in assay [8] and in [9]. The Potency in assay [11] was 8.41 µM (active). In assay [19], the PLD induction was 0.928% [at 7.66 µM].

As to `O=C(Cl)c1cccc(C(=O)Cl)c1`, the Potency entry in [15], in assay [17] and in assay [1] was “inactive” each time.

As to `CC(C)[C@@]1(NC(=O)[C@@H]2C[C@@H]3c4cccc5[nH]cc(c45)C[C@H]3N(C)C2)O[C@@]2(O)[C@@H]3CCCN3C(=O)[C@H](Cc3ccccc3)N2C1=O`, the Potency result in [20], in [3], in assay [4], in assay [5], in assay [6] and in assay [7] was “inactive” in each case. The Potency entry in assay [10], in [12], in assay [14], in assay [15], in [16] and in assay [17] was “inactive” throughout. In addition, the compound was called inactive in [8] and in assay [9]. For the same compound, the Potency in assay [11] was 23.7 µM (active) and 26.6 µM (active); in assay [13] it was 23.7 µM (active) and 26.6 µM (active).

As for `CN1[C@@H]2CC[C@H]1CC(OC1c3ccccc3CCc3ccccc31)C2` (stereo partly specified), the Potency result in assay [20], in assay [2], in assay [3], in [4], in assay [5] and in assay [6] was “inactive” each time. Besides, the Potency result in [7], in [10], in assay [12], in assay [14], in assay [15] and in assay [16] was “inactive” each time. For the same compound, the Potency result in assay [17] and in [18] was “inactive” throughout. In addition, the compound was classed as inactive in assay [8] and in [9]. The Potency in assay [11] was 11.4 µM (active); in assay [13], 5.07 µM (active).

For `C=CCOc1c(Br)cc(C(C)(C)c2cc(Br)c(OCC=C)c(Br)c2)cc1Br`, the Potency entry in assay [17] and in assay [1] was “inactive” each time.

`Clc1cc(Cl)c(-c2c(Cl)c(Cl)cc(Cl)c2Cl)cc1Cl`: in assay [1], the Potency entry was “inactive”.

For the compound `CN(C)CCCCCCN(C)C` (tested in a mixture with another compound), the Potency entry in assay [2], in assay [3], in [4], in assay [5], in [6] and in assay [7] was “inactive” throughout. The Potency entry in assay [10], in assay [11], in [12], in [13], in assay [14] and in [15] was “inactive” in each case. Further, the Potency entry in assay [16], in [17], in assay [18] and in assay [19] was “inactive” in each case. For the same compound, the outcome in [8] and in [9] was inactive.

Consider `C[C@@H]1[C@@H]2Cc3ccc(O)cc3[C@@]1(C)CCN2CCc1ccccc1`, for which the Potency result in assay [2], in assay [3], in [4], in assay [5], in [6] and in [7] was “inactive” throughout. For the same compound, the Potency result in assay [10], in [14], in assay [15], in assay [16] and in assay [19] was “inactive” each time. In addition, the result in assay [8] and in assay [9] was inactive. The results for the Potency in assay [11], in assay [13] and in assay [17] were 7.6 µM (active), 53.8 µM (active) and 8.53 µM (active), respectively.

For `COc1cc(C[C@H](C)N)c(OC)cc1C`, the Potency result in assay [20], in assay [2], in assay [3], in [4], in [5] and in assay [6] was “inactive” throughout. In addition, the Potency entry in assay [7], in assay [10], in [11], in [15], in assay [16] and in assay [18] was “inactive” each time. The Potency entry in assay [19] is “inactive”. For the same compound, the outcome in [8] and in [9] was inactive.

Take `Cc1nnc2n1-c1sc(Br)cc1C(c1ccccc1Cl)=NC2`: the Potency in [20] is 23.7 µM (active); in assay [11], 26.6 µM (active); in assay [13], 26.6 µM (active). For the same compound, the Potency entry in [2], in assay [3], in assay [4], in [5], in assay [6] and in assay [7] was “inactive” each time. The Potency entry in [10], in assay [12], in assay [15], in assay [16], in assay [17] and in [18] was “inactive” in each case. Moreover, the Potency entry in [19] was “inactive”. In addition, the outcome in [8] and in assay [9] was inactive.

As for `COc1ccc(OC)c(C[C@H](C)N)c1`, the Potency result in [20], in assay [2], in assay [3], in assay [4], in assay [5] and in assay [6] was “inactive” each time. In addition, the Potency entry in [7], in [10], in assay [11], in assay [14], in [15] and in assay [16] was “inactive” in each case. In addition, the Potency result in [17], in [18] and in assay [19] was “inactive” each time. Moreover, the outcome in [8] and in assay [9] was inactive.

Turning to `Clc1cc(Cl)c(Cl)cc1Cl`, the Potency result in [15], in [17] and in assay [1] was “inactive” throughout.

For the compound `CN1[C@@H]2CC[C@H]1CC(OC(=O)C(CO)c1ccccc1)C2` (stereo partly specified), in assay [15], the Potency entry was “inactive”.

As for `C[C@]12CC[C@H]3[C@@H](CCC4=CC(=O)CC[C@@]43C)[C@@H]1CC[C@H]2O`, the Potency result in [20], in assay [2], in [3], in assay [4], in assay [5] and in assay [6] was “inactive” each time. For the same compound, the Potency entry in assay [7], in assay [10], in [12], in [14], in [15] and in assay [16] was “inactive” in each case. The Potency entry in assay [17] and in assay [18] was “inactive” throughout. For the same compound, the call in assay [8] and in assay [9] was inactive. In assay [11], the Potency was 29.8 µM (active).

As to `CNC(=O)Oc1ccc2c(c1)[C@]1(C)CCN(C)[C@@H]1N2C`, the Potency entry in assay [15] and in assay [17] was “inactive” throughout.

Turning to `CO[C@H]1[C@@H](O)C[C@H](O[C@H]2[C@@H](O)C[C@H](O[C@H]3[C@@H](O)C[C@H](O[C@H]4CC[C@@]5(C)[C@H](CC[C@@H]6[C@@H]5C[C@@H](O)[C@]5(C)[C@@H](C7=CC(=O)OC7)CC[C@]65O)C4)O[C@@H]3C)O[C@@H]2C)O[C@@H]1C`, the results for the Potency in assay [2] and in assay [11] were 0.0944 µM (active) and 0.668 µM (active), respectively. Besides, the Potency entry in assay [3], in [4], in assay [5], in [6], in [7] and in assay [10] was “inactive” throughout. The Potency entry in assay [13], in [14], in assay [15], in [16] and in assay [17] was “inactive” throughout. The call in [8] and in assay [9] was inactive.
